Molecules are shown by their SMILES. For some assays here: Entries with a potency or affinity are not part of this list.

Common to all, as to design: scale not given: direction of the effect not stated beside the values
The target in test [1] is Protein translocase subunit SecA (Escherichia coli (strain K12)) (UniProt P10408). The experiment in a line: Assay to Identify E. coli SecA ATPase Inhibitors. The class given is functional. The settings on record: 30 µM.
The target of test [2] is T1, Ubiquitin-activating enzyme e1, putative (Leishmania donovani (strain BPK282A1)) (UniProt E9BSI1).
T1 sequence (whole entry): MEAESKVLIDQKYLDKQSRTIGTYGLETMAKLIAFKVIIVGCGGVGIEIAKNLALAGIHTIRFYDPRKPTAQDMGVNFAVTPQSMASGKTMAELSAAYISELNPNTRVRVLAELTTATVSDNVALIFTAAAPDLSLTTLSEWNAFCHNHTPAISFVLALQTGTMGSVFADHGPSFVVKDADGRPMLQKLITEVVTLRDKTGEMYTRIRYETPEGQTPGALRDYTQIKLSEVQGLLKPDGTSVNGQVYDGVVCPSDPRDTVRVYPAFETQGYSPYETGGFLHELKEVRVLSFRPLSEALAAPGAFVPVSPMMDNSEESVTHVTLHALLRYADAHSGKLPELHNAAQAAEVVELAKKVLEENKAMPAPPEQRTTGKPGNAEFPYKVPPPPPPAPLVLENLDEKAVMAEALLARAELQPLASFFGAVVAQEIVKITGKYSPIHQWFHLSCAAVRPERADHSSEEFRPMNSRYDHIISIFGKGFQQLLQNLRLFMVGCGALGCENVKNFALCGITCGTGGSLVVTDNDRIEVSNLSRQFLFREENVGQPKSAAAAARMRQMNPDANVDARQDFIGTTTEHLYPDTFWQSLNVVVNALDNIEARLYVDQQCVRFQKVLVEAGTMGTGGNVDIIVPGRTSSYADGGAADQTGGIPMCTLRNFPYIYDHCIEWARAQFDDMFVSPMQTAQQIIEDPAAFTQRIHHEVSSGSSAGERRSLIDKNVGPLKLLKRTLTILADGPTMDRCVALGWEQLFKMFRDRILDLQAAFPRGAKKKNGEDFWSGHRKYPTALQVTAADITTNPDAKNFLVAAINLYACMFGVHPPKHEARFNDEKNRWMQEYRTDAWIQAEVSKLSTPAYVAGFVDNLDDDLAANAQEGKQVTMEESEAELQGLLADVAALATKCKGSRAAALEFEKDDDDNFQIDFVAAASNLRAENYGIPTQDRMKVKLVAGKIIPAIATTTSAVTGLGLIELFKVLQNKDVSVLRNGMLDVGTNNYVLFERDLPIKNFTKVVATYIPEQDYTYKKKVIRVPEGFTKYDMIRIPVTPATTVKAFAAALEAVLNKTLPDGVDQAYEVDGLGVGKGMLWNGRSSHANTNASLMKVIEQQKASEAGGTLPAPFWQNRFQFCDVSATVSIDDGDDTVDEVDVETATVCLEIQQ
The experiment in a line: Leishmania donovani Ubiquitin Activating Enzyme (LdE1). The settings on record: 30 µM. The class given is functional.

Test [3] deals with AMP-activated protein kinase, AMPK (Homo sapiens) (UniProt P54646+O43741+P54619+Q9UGJ0+Q9Y478+Q13131+Q9UGI9). The experiment in a line: AMP-dependent Kinase enzyme assay. An in vitro enzyme assay that detects ADP turnover that is directly proportional to AMPK activity. This uses naive AMPK that is activated during the assay with MK-8722. Conditions: 30 µM. In kind it is functional.

Test [4] addresses Sialic acid-binding Ig-like lectin 9 (Homo sapiens) (UniProt Q9Y336). The experiment in a line: Hs-Siglec9 ALPHAscreen SOP 20170721. The settings on record: 10 µM. A general note: Alpha assays give light when donor and acceptor beads are brought close together.
The test system of test [5] is Trypanosoma cruzi. The experiment in a line: Trypanosoma cruzi phosphomannomutase and mannose-1-phosphate guanylyltransferase assay. In kind it is functional. Conditions: 10 µM.
For test [6], the target named is T2, Arginase-2, mitochondrial (Homo sapiens) (UniProt P78540).
T2 sequence (whole entry): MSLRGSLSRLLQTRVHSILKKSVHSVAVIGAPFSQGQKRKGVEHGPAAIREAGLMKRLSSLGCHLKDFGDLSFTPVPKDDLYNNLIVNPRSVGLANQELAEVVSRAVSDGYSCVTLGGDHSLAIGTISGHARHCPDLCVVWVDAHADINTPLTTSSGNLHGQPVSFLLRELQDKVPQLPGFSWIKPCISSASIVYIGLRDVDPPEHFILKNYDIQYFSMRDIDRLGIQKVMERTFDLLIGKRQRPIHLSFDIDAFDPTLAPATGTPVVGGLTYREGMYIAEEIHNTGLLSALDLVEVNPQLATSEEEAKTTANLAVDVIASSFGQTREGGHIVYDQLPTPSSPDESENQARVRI
The experiment in a line: in vitro enzyme assay to detect the production of urea directly proportional to the activity of Arginase II. Also: in the data most compounds retested in dose-response had high values. The class given is functional. Conditions: 33.3 µM.

Test [7] addresses T3, Proteasome subunit beta (Trypanosoma cruzi) (UniProt O96673).
T3 sequence (whole entry): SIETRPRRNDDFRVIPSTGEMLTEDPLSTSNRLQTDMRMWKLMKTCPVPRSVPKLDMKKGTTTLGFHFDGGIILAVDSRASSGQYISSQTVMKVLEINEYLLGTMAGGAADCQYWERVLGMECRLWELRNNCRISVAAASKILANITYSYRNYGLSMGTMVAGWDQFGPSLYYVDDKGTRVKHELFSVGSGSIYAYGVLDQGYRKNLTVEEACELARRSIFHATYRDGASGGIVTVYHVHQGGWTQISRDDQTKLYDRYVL
The experiment in a line: Trypanosoma cruzi proteasome chymotrypsin-like activity (TcProtChymo) assay. Also: in the data most compounds retested in dose-response had high values. In kind it is functional. Conditions: 9.37 µM.

The species entered for test [8] is Homo sapiens. The experiment in a line: To identify inhibition of the IFN signalling (Jak-Stat) pathway via expression of an eGFP reporter gene under the control of an IFN-stimulated response element (ISRE) containing MxA promoter. Conditions: 30 µM. In kind it is functional. (In a reporter assay the amount or activity of a reporter protein is the signal.)
In test [9] the target is T4, Tyrosyl-tRNA synthetase, putative (Trypanosoma cruzi (strain CL Brener)) (UniProt Q4DSP6).
T4 sequence (whole entry): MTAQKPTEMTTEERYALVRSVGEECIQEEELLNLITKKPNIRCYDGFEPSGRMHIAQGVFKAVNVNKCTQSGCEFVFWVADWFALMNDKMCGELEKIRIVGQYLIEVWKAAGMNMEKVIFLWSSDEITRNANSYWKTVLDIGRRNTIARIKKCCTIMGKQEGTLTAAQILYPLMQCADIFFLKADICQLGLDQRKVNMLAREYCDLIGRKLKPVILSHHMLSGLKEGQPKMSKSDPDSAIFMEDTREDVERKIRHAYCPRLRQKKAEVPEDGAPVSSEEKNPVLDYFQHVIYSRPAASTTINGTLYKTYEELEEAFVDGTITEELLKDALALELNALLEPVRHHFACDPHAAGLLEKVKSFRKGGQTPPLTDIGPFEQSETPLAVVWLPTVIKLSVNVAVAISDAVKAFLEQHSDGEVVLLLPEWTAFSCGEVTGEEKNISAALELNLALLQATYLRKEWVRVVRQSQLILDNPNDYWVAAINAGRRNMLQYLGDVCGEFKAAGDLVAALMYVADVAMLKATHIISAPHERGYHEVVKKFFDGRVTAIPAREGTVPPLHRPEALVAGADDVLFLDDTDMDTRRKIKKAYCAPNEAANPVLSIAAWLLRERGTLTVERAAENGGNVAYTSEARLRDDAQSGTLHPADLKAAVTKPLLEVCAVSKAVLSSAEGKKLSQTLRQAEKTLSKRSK
The experiment in a line: Trypanosoma cruzi tyrosyl tRNA synthetase (TcYRS) _High Tyrosine SOP. Also: in the data most compounds retested in dose-response had high values. The class given is functional. Conditions: 30 µM.

The target in test [10] is T4, Tyrosyl-tRNA synthetase, putative (Trypanosoma cruzi (strain CL Brener)). The experiment in a line: Trypanosoma cruzi tyrosyl tRNA synthetase (TcYRS) SOP. In kind it is functional. The settings on record: 30 µM.
The target in test [11] is Chromo domain-containing protein 1 (Saccharomyces cerevisiae (strain ATCC 204508 / S288c) (Baker's yeast)) (UniProt P32657). The experiment in a line: ScCHD-1 Enzyme Inhibition Assay. Also: in the data most compounds retested in dose-response had high values. The class given is functional. The settings on record: 30 µM.
Sequence of Chromo domain-containing protein 1 (Saccharomyces cerevisiae (strain ATCC 204508 / S288c) (Baker's yeast)) (P32657 whole entry, the tested form may be a part): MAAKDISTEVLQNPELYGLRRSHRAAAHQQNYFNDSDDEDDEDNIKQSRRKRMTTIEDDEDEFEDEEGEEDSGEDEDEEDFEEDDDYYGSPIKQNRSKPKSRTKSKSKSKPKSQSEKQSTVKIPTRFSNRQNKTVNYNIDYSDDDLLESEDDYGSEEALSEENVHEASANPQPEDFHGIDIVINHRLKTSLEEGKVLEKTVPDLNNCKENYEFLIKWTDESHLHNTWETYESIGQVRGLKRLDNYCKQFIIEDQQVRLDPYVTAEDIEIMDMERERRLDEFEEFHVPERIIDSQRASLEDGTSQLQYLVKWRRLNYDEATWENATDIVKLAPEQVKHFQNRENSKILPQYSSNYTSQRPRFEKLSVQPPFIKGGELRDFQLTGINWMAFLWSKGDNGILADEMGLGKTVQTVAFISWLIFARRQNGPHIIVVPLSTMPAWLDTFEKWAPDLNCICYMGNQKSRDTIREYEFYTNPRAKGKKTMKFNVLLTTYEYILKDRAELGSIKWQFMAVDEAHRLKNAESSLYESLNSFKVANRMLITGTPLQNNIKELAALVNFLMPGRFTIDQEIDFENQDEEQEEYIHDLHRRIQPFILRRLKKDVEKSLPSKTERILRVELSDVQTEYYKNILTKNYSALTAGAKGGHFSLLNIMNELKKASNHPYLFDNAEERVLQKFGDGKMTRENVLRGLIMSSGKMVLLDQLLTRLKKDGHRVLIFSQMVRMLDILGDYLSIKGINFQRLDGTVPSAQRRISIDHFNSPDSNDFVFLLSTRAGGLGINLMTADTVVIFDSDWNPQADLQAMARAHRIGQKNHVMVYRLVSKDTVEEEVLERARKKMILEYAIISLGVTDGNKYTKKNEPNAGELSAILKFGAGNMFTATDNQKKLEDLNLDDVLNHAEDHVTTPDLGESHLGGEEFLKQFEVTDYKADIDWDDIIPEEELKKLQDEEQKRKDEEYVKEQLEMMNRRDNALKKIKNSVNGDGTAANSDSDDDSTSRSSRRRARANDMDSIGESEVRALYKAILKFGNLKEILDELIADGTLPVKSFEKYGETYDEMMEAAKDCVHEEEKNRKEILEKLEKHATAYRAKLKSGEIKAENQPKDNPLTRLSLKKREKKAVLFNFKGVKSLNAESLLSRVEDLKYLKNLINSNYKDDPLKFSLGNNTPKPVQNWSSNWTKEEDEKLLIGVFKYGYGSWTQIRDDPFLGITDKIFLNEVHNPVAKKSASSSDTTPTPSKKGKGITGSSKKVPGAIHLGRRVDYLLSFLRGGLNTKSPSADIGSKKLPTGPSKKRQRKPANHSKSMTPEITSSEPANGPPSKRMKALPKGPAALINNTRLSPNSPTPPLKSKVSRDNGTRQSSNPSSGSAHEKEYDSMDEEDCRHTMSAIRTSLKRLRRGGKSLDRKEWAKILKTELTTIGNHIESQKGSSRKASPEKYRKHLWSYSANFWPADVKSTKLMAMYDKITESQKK

Sequence of Sialic acid-binding Ig-like lectin 9 (Homo sapiens) (Q9Y336 whole entry): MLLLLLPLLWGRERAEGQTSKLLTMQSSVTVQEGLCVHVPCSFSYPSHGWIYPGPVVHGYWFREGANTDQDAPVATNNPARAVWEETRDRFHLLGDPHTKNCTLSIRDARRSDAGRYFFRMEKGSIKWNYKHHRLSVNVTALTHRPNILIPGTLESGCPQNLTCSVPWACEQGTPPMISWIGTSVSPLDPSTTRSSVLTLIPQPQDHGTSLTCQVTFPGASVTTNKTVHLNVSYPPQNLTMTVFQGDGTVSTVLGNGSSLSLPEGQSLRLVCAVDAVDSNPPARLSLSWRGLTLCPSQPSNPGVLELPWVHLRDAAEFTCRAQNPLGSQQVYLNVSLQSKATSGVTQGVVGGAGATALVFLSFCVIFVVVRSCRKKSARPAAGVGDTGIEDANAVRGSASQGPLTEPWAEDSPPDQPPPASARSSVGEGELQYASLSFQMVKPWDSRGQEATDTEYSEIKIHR
Sequence of Protein translocase subunit SecA (Escherichia coli (strain K12)) (P10408 whole entry): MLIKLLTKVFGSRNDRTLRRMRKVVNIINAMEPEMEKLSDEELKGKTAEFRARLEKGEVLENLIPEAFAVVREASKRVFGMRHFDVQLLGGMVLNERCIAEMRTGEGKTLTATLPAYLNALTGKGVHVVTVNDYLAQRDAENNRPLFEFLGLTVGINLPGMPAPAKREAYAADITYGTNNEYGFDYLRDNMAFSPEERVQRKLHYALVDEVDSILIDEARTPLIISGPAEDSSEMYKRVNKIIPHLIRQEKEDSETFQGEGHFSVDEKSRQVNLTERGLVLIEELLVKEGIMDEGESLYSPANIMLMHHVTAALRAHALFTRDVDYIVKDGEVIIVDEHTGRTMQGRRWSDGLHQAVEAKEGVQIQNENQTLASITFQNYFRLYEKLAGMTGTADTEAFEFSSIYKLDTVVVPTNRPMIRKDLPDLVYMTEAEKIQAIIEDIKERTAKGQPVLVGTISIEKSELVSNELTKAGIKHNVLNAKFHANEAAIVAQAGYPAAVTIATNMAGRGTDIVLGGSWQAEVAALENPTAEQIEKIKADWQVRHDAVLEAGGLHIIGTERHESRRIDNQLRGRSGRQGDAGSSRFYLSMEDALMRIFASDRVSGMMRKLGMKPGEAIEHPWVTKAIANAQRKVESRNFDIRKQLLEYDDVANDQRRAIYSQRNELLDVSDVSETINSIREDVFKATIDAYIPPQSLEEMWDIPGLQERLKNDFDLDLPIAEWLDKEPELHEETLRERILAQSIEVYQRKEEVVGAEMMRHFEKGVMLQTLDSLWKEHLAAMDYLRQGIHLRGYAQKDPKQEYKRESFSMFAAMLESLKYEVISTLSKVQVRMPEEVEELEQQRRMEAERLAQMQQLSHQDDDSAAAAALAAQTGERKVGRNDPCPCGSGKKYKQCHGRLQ

In the case of `CCOC(=O)c1sc2ccsc2c1CNC(=O)C(C)(C)C#N`, the Percent Effect in test [1] is -2.65%; in test [2] it was 0%; in [3], 8.08%; in test [4], 1.84%; in test [5], 1.76%; in [6] it was -5.73%. Moreover, the Percent Effect in test [7] is -5.57%; in [8] it was 13.9%; in test [9], 5.94%; in test [10], 11%; in test [11], 14.5%.
Consider `Cn1ccnc1CN1CCN(CC(O)c2ccc(F)c(F)c2)CC1` (stereo not given), for which the Percent Effect was -8.39% in test [1]; 10.4% in test [2]; -6.83% in test [3]; -0.647% in [4]; -6.93% in [5]; 1.42% in test [6]. Also, the Percent Effect was 0.507% in test [7]; 29.6% in [8]; 0% in test [9]; -2.44% in test [10]; -2.48% in test [11].
On to `CN1CCN(Cc2nc3ccccc3[nH]2)[C@H]2CS(=O)(=O)C[C@H]21`, for which the Percent Effect is -1.9% in [1]; 8.11% in [2]; -2.29% in test [3]; -1.77% in test [4]; -1.07% in test [5]; -1.24% in test [6]. Further, the Percent Effect was 13.1% in test [7]; 5.83% in test [8]; 10.8% in test [9]; 18.5% in test [10]; -2.69% in test [11].
As for `Cc1noc(CN2Cc3ccccc3CC2c2nnc(C)o2)n1` (stereo not given), the Percent Effect was -3.16% in [1]; 5.2% in [2]; 6.26% in [3]; 12.5% in [4]; 3.23% in [5]; 1.9% in test [6]. The Percent Effect is 5.58% in test [7]; 8.44% in test [8]; 2.86% in [9]; 7.06% in [10]; 3.28% in [11].
As for `CCn1ncnc1C(C)NC(=O)C1CCN(C(=O)COC)CC1` (stereo not given), the Percent Effect is -7.01% in test [1]; 8.11% in test [2]; -1.09% in test [3]; 0.673% in test [4]; -0.489% in test [5]; 4.22% in test [6]. The Percent Effect was 9.19% in test [7]; 1.26% in test [8]; 10.8% in test [9]; 18.5% in test [10]; -2.43% in [11].
For the compound `Cc1cnn(C2CCCN(C(=O)CCc3nccs3)C2)c1` (stereo not given), the Percent Effect is -2.71% in test [1]; 16.2% in test [2]; -1.11% in [3]; 0.709% in [4]; -8.4% in test [5]; 1.2% in [6]. The Percent Effect in test [7] is 17.3%; in test [8], 16.1%; in [9], 2.46%; in test [10], 3.7%; in test [11], -3.34%.
For `Cc1ncsc1C(=O)NCCSCCCO`, the Percent Effect in test [1] is 1.26%; in test [2], 16.2%; in test [3], -5.95%; in test [4], -2.14%; in test [5] it was 1.02%; in test [6], -1.29%. Moreover, the Percent Effect in [7] was 15.4%; in test [8], -0.639%; in test [9], 4.95%; in [10], 15.8%; in [11], -4.16%.
Consider `Cc1cc(C)cc(NS(=O)(=O)c2cc3c(c(C(=O)O)c2)OCCO3)c1`, for which the Percent Effect was -4.74% in [1]; 6.33% in [2]; -7.57% in test [3]; 3.67% in [4]; 0.308% in test [5]; -5.38% in test [6]. Moreover, the Percent Effect is 15.4% in test [7]; 2.08% in test [8]; -10.4% in test [9]; -5.06% in [10]; -26.1% in test [11].
In the case of `O=C(c1cccnc1)N1CCCC2(CCN(c3ccsc3)C2=O)C1` (stereo not given), the Percent Effect in [1] is -2.21%; in test [2], 10.4%; in test [3], 15.5%; in test [4], -9.57%; in [5], -8.19%; in [6] it was 11%. Besides, the Percent Effect in test [7] was 20.9%; in test [8] it was 9.28%; in test [9] it was -7.41%; in test [10], 1.28%; in test [11], -9.17%.
As for `CCS(=O)(=O)N1CCC[C@]2(C(=O)N(C)C)CN(c3ccccn3)C[C@@H]2C1`, the Percent Effect in test [1] is -6.08%; in test [2], 5.33%; in test [3] it was 2.98%; in test [4] it was 0.0913%; in [5] it was 4.05%; in test [6], -50%. Besides, the Percent Effect in [7] is 10.1%; in [8], -17%; in test [9], 3.12%; in test [10], 12.5%; in test [11] it was -5.8%.

These data come from ChEMBL document CHEMBL3988442, “University of Dundee, Small-Polar-MMV Screening Library” (2021).
